# Results as given in ChEMBL document CHEMBL2218924, “A broad activity screen in support of a chemogenomic map for kinase signalling research and drug discovery” (Biochem J, 2013).
# Columns and labels:
# [1] = target: T1, Ephrin type-B receptor 1 (Homo sapiens) (UniProt P54762); conditions: at 10 µM
# T1 sequence (whole entry): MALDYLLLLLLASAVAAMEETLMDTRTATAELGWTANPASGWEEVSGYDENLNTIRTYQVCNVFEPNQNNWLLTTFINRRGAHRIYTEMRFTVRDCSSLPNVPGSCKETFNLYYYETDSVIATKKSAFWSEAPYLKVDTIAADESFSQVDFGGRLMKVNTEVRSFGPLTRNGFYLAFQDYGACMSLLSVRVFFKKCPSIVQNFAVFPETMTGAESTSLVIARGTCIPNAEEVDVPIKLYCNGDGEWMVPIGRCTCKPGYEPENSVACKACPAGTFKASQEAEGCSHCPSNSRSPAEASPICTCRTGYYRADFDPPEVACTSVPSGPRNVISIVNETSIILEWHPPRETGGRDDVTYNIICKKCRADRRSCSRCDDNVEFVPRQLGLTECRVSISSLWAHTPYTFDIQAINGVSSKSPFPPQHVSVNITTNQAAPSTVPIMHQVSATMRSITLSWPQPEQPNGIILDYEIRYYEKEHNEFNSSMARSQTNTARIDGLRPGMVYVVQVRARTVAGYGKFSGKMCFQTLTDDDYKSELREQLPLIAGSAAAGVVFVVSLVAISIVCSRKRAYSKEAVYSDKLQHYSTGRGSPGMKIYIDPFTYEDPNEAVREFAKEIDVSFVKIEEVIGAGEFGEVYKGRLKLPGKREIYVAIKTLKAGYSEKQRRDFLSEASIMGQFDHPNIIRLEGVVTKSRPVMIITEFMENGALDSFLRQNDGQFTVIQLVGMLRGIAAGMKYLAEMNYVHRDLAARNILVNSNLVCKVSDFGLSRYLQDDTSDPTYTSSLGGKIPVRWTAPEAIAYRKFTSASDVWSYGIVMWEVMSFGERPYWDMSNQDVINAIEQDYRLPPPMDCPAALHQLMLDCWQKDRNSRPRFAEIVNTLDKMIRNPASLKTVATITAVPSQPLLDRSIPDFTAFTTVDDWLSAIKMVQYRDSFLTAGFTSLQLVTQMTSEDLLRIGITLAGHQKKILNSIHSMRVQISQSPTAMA
# [2] = target: T2, Ephrin type-B receptor 2 (Homo sapiens) (UniProt P29323); conditions: at 1 µM
# T2 sequence (whole entry): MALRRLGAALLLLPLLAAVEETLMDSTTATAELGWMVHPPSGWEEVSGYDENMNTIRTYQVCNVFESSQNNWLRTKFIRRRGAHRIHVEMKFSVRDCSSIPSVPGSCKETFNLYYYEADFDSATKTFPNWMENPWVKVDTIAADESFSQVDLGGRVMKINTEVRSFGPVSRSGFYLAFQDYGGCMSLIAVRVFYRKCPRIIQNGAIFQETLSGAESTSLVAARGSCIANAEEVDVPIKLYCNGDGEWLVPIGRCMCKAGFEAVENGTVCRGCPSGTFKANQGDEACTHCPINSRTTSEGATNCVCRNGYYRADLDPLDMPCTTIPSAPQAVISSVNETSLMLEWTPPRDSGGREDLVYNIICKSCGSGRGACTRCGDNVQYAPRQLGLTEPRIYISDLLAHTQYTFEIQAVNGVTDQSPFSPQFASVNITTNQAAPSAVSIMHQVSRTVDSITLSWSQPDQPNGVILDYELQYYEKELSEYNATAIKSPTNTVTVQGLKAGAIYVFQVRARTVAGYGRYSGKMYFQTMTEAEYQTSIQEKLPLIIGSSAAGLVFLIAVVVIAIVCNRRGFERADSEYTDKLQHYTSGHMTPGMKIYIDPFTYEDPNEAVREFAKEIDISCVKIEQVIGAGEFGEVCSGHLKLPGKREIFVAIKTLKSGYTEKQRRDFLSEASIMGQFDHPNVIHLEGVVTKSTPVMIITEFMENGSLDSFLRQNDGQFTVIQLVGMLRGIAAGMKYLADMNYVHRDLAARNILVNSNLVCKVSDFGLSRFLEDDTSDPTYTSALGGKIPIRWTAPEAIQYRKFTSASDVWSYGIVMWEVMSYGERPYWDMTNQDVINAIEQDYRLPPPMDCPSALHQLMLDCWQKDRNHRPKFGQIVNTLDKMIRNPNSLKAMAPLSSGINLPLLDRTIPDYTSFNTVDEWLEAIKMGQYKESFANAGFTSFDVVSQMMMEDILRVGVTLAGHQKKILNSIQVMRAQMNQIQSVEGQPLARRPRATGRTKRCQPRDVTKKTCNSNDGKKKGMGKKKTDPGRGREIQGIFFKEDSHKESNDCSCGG
# [3] = target: T2, Ephrin type-B receptor 2 (Homo sapiens); conditions: at 10 µM
# [4] = target: T3, Ephrin type-B receptor 3 (Homo sapiens) (UniProt P54753); conditions: at 1 µM
# T3 sequence (whole entry): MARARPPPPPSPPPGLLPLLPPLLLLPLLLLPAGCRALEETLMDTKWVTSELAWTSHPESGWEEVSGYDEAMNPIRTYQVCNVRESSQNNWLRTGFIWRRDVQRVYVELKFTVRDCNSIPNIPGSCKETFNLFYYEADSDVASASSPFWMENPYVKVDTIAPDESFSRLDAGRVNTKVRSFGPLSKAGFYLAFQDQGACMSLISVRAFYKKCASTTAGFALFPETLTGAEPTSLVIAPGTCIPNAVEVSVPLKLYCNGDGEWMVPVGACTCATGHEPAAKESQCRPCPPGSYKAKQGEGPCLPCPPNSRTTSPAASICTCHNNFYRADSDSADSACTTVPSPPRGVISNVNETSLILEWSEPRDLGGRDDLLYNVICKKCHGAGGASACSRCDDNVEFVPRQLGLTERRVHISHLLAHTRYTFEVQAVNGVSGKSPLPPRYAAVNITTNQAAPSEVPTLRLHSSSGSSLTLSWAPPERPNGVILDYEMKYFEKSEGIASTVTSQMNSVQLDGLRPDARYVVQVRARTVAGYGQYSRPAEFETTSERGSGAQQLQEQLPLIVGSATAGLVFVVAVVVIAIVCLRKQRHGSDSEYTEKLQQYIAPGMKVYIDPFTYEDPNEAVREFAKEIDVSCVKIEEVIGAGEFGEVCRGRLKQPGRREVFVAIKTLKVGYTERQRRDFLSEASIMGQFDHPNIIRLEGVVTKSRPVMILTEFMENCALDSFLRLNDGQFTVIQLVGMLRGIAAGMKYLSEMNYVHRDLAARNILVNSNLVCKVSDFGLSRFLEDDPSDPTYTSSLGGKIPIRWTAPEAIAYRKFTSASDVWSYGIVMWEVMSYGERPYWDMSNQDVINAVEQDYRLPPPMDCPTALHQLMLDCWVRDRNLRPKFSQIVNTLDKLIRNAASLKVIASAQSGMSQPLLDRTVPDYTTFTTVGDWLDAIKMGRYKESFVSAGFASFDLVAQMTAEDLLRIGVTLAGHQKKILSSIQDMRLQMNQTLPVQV
# [5] = target: T3, Ephrin type-B receptor 3 (Homo sapiens); conditions: at 10 µM
# [6] = target: T4, Ephrin type-B receptor 4 (Homo sapiens) (UniProt P54760); conditions: at 1 µM
# T4 sequence (whole entry): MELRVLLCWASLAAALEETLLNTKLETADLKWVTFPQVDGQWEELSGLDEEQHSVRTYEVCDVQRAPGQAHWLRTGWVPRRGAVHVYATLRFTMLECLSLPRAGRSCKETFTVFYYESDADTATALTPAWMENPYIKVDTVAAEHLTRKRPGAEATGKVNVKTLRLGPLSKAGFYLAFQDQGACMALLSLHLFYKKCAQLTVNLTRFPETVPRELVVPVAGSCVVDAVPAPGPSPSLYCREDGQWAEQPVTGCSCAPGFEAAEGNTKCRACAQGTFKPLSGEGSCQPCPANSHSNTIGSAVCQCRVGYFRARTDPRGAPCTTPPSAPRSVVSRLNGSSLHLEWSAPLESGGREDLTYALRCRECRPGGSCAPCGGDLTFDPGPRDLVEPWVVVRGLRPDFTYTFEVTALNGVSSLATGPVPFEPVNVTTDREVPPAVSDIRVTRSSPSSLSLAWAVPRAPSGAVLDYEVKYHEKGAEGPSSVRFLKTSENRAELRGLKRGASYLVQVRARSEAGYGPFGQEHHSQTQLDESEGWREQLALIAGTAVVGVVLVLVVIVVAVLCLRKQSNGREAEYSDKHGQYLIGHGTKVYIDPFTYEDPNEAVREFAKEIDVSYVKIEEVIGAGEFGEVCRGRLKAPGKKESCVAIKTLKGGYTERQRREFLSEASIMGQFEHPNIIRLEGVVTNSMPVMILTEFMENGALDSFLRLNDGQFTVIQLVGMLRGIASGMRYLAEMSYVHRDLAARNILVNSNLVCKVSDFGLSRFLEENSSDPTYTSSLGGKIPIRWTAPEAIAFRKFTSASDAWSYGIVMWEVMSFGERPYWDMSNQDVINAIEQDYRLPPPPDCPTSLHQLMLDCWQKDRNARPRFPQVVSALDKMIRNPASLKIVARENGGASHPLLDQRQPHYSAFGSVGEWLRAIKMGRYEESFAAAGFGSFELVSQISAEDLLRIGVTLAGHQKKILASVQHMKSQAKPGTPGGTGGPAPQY
# [7] = target: T4, Ephrin type-B receptor 4 (Homo sapiens); conditions: at 10 µM
# [8] = target: Receptor tyrosine-protein kinase erbB-4 (Homo sapiens) (UniProt Q15303); conditions: at 1 µM
# Receptor tyrosine-protein kinase erbB-4 (Homo sapiens), sequence (Q15303 whole entry): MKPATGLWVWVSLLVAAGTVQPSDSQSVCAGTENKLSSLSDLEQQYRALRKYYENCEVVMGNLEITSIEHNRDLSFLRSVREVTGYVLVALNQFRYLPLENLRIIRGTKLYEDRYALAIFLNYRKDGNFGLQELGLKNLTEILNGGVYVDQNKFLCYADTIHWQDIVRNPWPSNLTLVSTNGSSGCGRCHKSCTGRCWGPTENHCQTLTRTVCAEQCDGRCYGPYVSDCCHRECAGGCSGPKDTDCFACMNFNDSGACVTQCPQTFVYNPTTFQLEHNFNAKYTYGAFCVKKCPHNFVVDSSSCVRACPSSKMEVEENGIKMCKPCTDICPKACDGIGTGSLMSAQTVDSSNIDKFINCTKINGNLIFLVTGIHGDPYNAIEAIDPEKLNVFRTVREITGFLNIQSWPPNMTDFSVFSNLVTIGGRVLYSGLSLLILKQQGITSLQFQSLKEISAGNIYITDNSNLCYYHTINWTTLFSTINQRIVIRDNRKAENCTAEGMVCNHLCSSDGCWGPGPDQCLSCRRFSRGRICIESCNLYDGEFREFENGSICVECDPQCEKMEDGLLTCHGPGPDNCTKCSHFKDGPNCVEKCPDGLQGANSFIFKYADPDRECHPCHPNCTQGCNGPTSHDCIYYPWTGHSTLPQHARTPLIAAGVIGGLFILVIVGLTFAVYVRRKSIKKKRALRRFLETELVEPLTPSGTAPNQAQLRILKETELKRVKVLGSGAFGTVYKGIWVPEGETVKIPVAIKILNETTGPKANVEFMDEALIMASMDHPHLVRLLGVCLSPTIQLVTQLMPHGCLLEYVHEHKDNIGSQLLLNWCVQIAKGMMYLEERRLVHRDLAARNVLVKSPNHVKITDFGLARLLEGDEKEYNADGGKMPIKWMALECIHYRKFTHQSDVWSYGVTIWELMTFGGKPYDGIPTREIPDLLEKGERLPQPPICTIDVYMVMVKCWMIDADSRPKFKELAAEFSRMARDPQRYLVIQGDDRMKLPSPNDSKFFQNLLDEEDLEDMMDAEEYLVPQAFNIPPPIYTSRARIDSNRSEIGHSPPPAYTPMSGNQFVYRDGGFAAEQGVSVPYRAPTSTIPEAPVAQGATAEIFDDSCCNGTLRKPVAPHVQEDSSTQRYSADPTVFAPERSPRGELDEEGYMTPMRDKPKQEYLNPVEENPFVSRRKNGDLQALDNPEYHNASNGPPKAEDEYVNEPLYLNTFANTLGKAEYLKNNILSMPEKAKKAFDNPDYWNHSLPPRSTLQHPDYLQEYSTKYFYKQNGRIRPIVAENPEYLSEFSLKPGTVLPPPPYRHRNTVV
# [9] = target: Receptor tyrosine-protein kinase erbB-4 (Homo sapiens) (UniProt Q15303); conditions: at 10 µM
# [10] = target: Focal adhesion kinase 1 (Homo sapiens) (UniProt Q05397); conditions: at 1 µM
# Focal adhesion kinase 1 (Homo sapiens), sequence (Q05397 2-1052 limits assumed): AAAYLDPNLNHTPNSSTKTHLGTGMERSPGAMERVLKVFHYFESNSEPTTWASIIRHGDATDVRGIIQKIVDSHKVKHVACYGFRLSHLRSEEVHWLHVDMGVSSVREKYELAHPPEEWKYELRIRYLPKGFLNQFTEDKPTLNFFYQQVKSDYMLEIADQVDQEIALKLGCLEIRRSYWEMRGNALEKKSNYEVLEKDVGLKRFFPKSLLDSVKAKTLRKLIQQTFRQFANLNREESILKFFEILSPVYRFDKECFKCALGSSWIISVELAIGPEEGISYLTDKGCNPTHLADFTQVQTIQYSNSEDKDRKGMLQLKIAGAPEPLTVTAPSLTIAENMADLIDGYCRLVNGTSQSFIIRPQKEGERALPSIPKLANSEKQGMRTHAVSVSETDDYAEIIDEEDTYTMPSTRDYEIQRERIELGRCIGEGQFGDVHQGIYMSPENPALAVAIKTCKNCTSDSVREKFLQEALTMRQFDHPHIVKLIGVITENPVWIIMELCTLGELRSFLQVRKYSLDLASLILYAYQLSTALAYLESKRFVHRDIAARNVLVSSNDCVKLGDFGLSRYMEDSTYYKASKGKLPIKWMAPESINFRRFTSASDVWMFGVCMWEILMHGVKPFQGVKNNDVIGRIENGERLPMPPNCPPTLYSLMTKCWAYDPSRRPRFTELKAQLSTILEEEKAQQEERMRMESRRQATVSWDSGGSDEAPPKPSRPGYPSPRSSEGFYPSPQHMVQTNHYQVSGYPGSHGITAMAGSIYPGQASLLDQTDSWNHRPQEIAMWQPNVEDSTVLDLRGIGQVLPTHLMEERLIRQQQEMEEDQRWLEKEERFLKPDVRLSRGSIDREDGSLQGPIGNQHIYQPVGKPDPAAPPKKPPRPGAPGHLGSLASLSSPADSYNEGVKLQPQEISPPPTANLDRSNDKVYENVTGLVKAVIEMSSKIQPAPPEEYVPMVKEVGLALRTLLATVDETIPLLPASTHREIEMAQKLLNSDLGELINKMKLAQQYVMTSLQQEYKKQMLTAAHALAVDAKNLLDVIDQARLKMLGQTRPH
compound,measurement,setting,value
COc1cc2ncnc(Nc3ccc(O)c(Br)c3)c2cc1OC,residual activity,[1],10%
same,residual activity,[2],65%
same,residual activity,[3],1%
same,residual activity,[4],99% (inactive)
same,residual activity,[5],123%
same,residual activity,[6],19%
same,residual activity,[7],0%
same,residual activity,[8],16%
same,residual activity,[9],-1%
same,residual activity,[10],106%
